For assay [1], the target named is Lysosomal acid glucosylceramidase (Homo sapiens) (UniProt P04062). The assay can be described thus: Glucocerebrosidase-p2 (AID 348; in the data active = potency below about 10 µM; also: potency is read from the fitted curve at half-maximal effect). The note with it: purified GBA, blue fluorogenic substrate, 40 min. A digest of the protocol:
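Normal human glucocerebrosidase (0.2 nM) with blue fluorogenic substrate (80 uM final) in citrate/phosphate pH 5.9 with 10mM sodium taurocholate, 0.01% tween-20; 40 min RT, NaOH/glycine stop; fluorescence Ex 365/Em 440; AC50 from a titration from 0.6 nM upwards.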

Assay [2] can be described thus: AP1 Signaling Pathway (AID 357). Also: % is scaled to controls: 0 for no effect and ±100 for the full control effect. The note with it: ME-180 AP-1-bla reporter, EGF-induced, beta-lactamase ratio, 5 h; at 7.69 µM (top of the series) unless noted. A digest of the protocol: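 Cells are seeded overnight, exposed to compound titrations and an EC50 level of EGF for 5 hours at 37 °C, then loaded with CCF4 dye for 2.5 hours. Beta-lactamase activity under the AP-1 element is read as a blue/green ratio.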

The nature of assay [3]: NFAT Signaling Pathway (AID 444).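 Also: carbachol stimulus at about its EC50 of 1 µM final; % is scaled to controls: 0 for no effect and ±100 for the full control effect.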 As to conditions: Jurkat NFAT-bla M1, carbachol, beta-lactamase ratio, 5 h; at 7.69 µM (top of the series) unless noted. The essentials:
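Jurkat cells carrying an NFAT-driven β-lactamase reporter and co-transfected muscarinic M1 receptor were treated with compound plus carbachol (1 uM final, an EC50 level) for 5 h at 37 °C. CCF4 loading followed for 1 h at RT; 460/530 nm ratio gave %activity.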

Assay [4] is described as follows: Stat Signaling Pathway (AID 446).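 Also: ME-180 cervical cancer cells given 40 pM IL-6 alongside compound; SIE-controlled beta-lactamase reporter measured as 460/530 nm FRET emission ratio; % is scaled to controls: 0 for no effect and ±100 for the full control effect.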 As to conditions: ME-180 (cervical carcinoma) SIE beta-lactamase reporter, IL-6 stimulated, 5 h; at 7.69 µM (top of the series) unless noted. The essentials:
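Emission at 460 and 530 nm (excitation 405 nm) reports SIE-controlled beta-lactamase in ME-180 cells. Cells received compound with 40 pM IL-6 for 5 hrs at 37 C; data scaled between 300 pM IL-6 and 125 nM JAK-inhibitor controls.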

Assay [5] addresses Glucocorticoid receptor (Homo sapiens) (UniProt P04150). The assay can be described thus: GR-EFC Redistribution (AID 451; calls by dose curve; also: potency is read from the fitted curve at half-maximal effect). As to conditions: CHO-K1 GR-EFC translocation, beta-gal luminescence, 2 h. A digest of the protocol:
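CHO-K1 cells stably expressing nuclear-localized β-gal enzyme acceptor and GR fused C-terminally to the enzyme donor fragment; ligand-driven nuclear translocation restores β-gal by complementation. Compounds titrated up to 46 uM final, 2 h at 37 °C; luminescence read.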

Assay [6] addresses Mitogen-activated protein kinase 10 (Mus musculus) (UniProt Q61831). Description: JNK3 AlphaScreen Assay (AID 530).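 Also: kinase came from lysate of stimulated human HepG2 cells; % is scaled to controls: 0 for no effect and ±100 for the full control effect.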 The note with it: JNK3 lysate, c-Jun phosphorylation; series mostly up to 57.1 µM. The essentials: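 Biotinylated GST-cJun(1-79) served as substrate for JNK3 in HepG2 lysates stimulated with IL-1beta and TNF-alpha. ATP was 10 uM final, pH 7.6. Ser73 phosphorylation was quantified by AlphaScreen (680 nm excitation).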

In assay [7] the target is 3',5'-cyclic-AMP phosphodiesterase 4B (Homo sapiens) (UniProt Q07343). The assay can be described thus: qHTS Assay for Inhibitors of PDE-IV (AID 607; active = well fitted activation curve with a large enough effect in the main read-out, with a control signal flat, not every such curve was filed as active; also: % of control where 0% means no effect). As to conditions: HEK293 ACTOne CNG channel cells, membrane potential fluorescence; series mostly up to 22.9 µM. A digest of the protocol: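 The readout is membrane depolarisation from a cAMP-sensing CNG channel, detected with a potential dye at ex 535/em 590. Cells were HEK293-derived (endogenous PDE-IV) at 1000 cells/well, titrated up to 22.9 uM final.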
3',5'-cyclic-AMP phosphodiesterase 4B (Homo sapiens), sequence (Q07343 whole entry, looked up): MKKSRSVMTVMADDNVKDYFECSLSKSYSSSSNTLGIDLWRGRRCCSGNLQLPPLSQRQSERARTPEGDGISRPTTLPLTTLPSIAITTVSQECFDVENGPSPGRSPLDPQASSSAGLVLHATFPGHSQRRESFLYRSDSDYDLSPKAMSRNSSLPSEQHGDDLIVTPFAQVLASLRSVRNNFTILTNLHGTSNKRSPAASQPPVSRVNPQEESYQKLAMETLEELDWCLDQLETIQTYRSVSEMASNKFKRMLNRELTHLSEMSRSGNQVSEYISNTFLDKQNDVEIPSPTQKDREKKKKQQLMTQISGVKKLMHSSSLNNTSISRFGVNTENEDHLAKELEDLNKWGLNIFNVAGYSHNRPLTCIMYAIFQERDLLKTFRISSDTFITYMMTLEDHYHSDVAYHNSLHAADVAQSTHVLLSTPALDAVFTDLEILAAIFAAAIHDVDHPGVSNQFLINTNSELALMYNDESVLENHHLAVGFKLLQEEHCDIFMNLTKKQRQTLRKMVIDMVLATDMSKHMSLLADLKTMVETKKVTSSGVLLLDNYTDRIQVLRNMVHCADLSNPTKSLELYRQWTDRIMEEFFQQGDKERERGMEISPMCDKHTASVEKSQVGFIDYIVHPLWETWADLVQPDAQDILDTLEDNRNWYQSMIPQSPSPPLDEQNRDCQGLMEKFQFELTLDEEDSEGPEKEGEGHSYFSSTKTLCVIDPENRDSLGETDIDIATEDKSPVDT
Background: qHTS replaces the single test concentration by a dilution series.

A short description of assay [8]: qHTS Assay for Lipid Storage Modulators (AID 1519; calls by dose curve). The note with it: Drosophila S3 cells, BODIPY lipid droplet/cell ratio, laser cytometry, cells loaded with oleic acid; for activity change, negative = inhibition: at 57.5 µM (top of the series). A digest of the protocol: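 Cells seeded at 5,000 per well were treated with compounds over a concentration series and loaded with oleic acid (400 uM, as added). Lipid droplet fluorescence (488 nm excitation, 500-530 nm channel) was read by laser-scanning cytometry and normalized to 20 uM Triacsin C.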

Assay [9] can be described thus: Primary qHTS for small molecule stabilizers of the endoplasmic reticulum resident proteome: Secreted ER Calcium Modulated Protein (SERCaMP) assay (AID 1508630; active = well fitted inhibition curve with a large enough effect; also: % is scaled to controls: 0 for no effect and ±100 for the full control effect). As to conditions: SH-SY5Y GLuc-SERCaMP (Gaussia luciferase released on ER calcium loss) secretion, thapsigargin, luminescence; series mostly up to 38.4 µM. The essentials:
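The SH-SY5Y reporter protocol was run at 3 concentrations up to 38.3 uM (primary) or 11 concentrations (follow-up): 16 h compound, 100 nM thapsigargin for 4 h, then extracellular luciferase luminescence.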

[10] abbreviates: measured here: cell count channel max response.
The mark [11] stands for this setting: measured here: lipid channel max response.

Records with an inconclusive call do not appear. Active and inactive are the calls of the source. Unless noted, calls follow the shape of the dose curve; as a rule, active = well fitted curve in either direction with a large enough effect (not every such curve was filed as active); inconclusive = small, poorly fitted or top-dose-only effect, or another doubt; inactive = flat fitted curve, though single readings scatter.

Glucocorticoid receptor (Homo sapiens), sequence (P04150 whole entry, looked up, the tested form may be a part): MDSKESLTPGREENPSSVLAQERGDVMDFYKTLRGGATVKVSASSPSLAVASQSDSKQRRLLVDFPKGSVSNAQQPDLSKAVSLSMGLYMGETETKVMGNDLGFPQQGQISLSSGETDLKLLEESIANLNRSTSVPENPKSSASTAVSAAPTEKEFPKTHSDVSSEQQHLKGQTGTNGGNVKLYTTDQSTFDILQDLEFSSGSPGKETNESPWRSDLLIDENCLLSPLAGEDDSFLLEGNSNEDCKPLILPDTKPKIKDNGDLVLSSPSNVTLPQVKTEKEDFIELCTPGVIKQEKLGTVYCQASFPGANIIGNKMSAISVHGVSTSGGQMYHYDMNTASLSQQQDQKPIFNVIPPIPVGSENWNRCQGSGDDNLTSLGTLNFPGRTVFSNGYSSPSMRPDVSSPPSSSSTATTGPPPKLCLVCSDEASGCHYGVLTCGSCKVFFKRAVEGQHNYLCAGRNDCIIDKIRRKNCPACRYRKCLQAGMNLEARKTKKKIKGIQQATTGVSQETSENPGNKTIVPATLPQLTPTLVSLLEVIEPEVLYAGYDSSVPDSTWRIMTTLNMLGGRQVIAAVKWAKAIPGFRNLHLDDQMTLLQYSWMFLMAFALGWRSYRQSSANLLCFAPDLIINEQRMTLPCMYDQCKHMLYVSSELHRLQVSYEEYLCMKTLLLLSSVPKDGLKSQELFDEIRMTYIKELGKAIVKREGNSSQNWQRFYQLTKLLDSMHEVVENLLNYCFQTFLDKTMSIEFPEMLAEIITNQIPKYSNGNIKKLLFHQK
Lysosomal acid glucosylceramidase (Homo sapiens), sequence (P04062 whole entry, looked up): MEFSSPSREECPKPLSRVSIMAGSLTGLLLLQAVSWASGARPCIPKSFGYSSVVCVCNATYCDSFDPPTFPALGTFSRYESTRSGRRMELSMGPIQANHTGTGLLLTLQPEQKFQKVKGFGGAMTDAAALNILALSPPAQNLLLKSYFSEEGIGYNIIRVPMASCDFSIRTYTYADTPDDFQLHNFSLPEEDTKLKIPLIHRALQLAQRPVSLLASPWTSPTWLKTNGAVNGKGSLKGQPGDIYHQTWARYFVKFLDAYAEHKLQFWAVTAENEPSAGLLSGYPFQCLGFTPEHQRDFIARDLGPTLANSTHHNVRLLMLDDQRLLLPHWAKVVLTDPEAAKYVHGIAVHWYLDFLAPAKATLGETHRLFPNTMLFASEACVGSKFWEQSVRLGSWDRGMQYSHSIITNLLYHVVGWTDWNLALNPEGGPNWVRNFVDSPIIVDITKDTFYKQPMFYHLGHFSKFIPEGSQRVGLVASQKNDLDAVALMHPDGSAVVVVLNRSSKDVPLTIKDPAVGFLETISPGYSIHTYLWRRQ

In the case of `COc1ccc(NC(=O)N2CC3(CCNCC3)C2)cc1`, the Potency is > 11.4 µM (inactive) in assay [1] and > 46 µM (inactive) in assay [5]. Besides, the values for the activity change, negative = inhibition in assay [2], in [3] and in [8] were 7.88% (inactive), 6.29% (inactive) and 5.62% (inactive), respectively. Besides, the activity, negative = inhibition in assay [4] was -3.83% (inactive). The Potency result in assay [6] and in assay [7] was “inactive” throughout. In addition, the max response came to 12.7% in [8] (setting [10]) and 23% in [8] (setting [11]). For the same compound, the result in assay [9] was inactive.
As for `O=C(c1csnn1)N1CCC[C@@]2(CCN(C(c3ccccc3)c3ccccc3)C2)C1`, the Potency is > 11.4 µM (inactive) in [1] and > 46 µM (inactive) in assay [5]. In addition, the values for the activity change, negative = inhibition in [2], in assay [3] and in assay [8] were 8.26% (inactive), 29.4% (inactive) and -19.7% (inactive), respectively. Also, the activity, negative = inhibition in assay [4] was 26.4% (inactive). Further, the Potency entry in [6] and in [7] was “inactive” in each case. Also, the max response in assay [8] (setting [10]) was -5.14%; in assay [8] (setting [11]), -20.5%. Further, the result in assay [9] was inactive.
Take `Cc1noc(C)c1C(=O)N1CCC2(CCCN(C(=O)Nc3cccc(C#N)c3)C2)CC1`: the Potency in assay [1] was > 11.4 µM (inactive); in assay [5] it was > 46 µM (inactive). Also, the figures for the activity change, negative = inhibition in assay [2], in assay [3] and in [8] were -3.54% (inactive), -25.9% (inactive) and 9.42% (inactive), respectively. The activity, negative = inhibition in assay [4] was -0.0853% (inactive). For the same compound, the Potency entry in [6] and in assay [7] was “inactive” throughout. Besides, the figures for the max response in assay [8] (setting [10]) and in assay [8] (setting [11]) were 12.8% and 23.7%, respectively. Moreover, the result in assay [9] was inactive.
As to `CC(=O)N1CCC2(CC1)CN(Cc1cc(C(F)(F)F)cc(C(F)(F)F)c1)C2`, the figures for the Potency in [1] and in assay [5] were > 11.4 µM (inactive) and > 46 µM (inactive), respectively. Moreover, the results for the activity change, negative = inhibition in assay [2], in assay [3] and in assay [8] were 2.68% (inactive), 13.2% (inactive) and 4.71% (inactive), respectively. Moreover, the activity, negative = inhibition in [4] was 11% (inactive). Moreover, the Potency entry in assay [6] and in assay [7] was “inactive” each time. For the same compound, the max response in [8] (setting [10]) worked out at 20.4%; in [8] (setting [11]) it was 27.2%. Moreover, the outcome in [9] was inactive.
Turning to `COc1ccc(NC(=O)N2CC[C@@]3(CCCN(C(C)=O)C3)C2)cc1`, the Potency in [1] is > 11.4 µM (inactive); in assay [5] it was > 46 µM (inactive). The activity change, negative = inhibition in assay [2] is -3.83% (inactive); in assay [3], 13.8% (inactive); in assay [8], 5.28% (inactive). The activity, negative = inhibition in assay [4] was 6.12% (inactive). Moreover, the Potency entry in [6] and in assay [7] was “inactive” in each case. In addition, the values for the max response in assay [8] (setting [10]) and in assay [8] (setting [11]) were 4.36% and 12%, respectively. In addition, in assay [9], the outcome was inactive.
Turning to `Cc1noc(C)c1C(=O)N1CCC2(CC1)CN(Cc1cc(C(F)(F)F)cc(C(F)(F)F)c1)C2`, the Potency is > 11.4 µM (inactive) in [1] and > 46 µM (inactive) in assay [5]. Moreover, the activity change, negative = inhibition in [2] is -7.95% (inactive); in assay [3], -16.8% (inactive); in [8] it was -4.32% (inactive). Also, in assay [4], the activity, negative = inhibition is -3.94% (inactive). Also, the Potency entry in [6] and in [7] was “inactive” each time. For the same compound, the max response in [8] (setting [10]) was -1.83%; in assay [8] (setting [11]), -4.57%. Moreover, the result in assay [9] was inactive.
Regarding `CS(=O)(=O)N1CCC[C@@]2(CCN(Cc3ccc(C#N)cc3)C2)C1`, the Potency in assay [1] was > 11.4 µM (inactive); in [5], > 46 µM (inactive). For the same compound, the activity change, negative = inhibition was 10.7% (inactive) in assay [2], -5.85% (inactive) in assay [3] and 1.64% (inactive) in assay [8]. Besides, the activity, negative = inhibition in assay [4] is -6.21% (inactive). The Potency entry in [6] and in assay [7] was “inactive” in each case. Besides, the max response in assay [8] (setting [10]) was -0.832%; in [8] (setting [11]) it was -0.755%. The outcome in assay [9] was inactive.

These data come from PubChem BioAssay (NCATS).
